Screens from PubChem.
Most compounds without a hit are left out; they make up all but 3.9% or so of the library.
Vc quorum ag – inducers of Vibrio cholerae quorum light production without autoinducers. V. cholerae BH1578 lux reporter, luminescence, 6 h. activation, % at 18.7 µM. 350,000 compounds, 0.16% hits; in the data active = activation mostly above about 9.7%, no sharp cut-off; inconclusive = no clear call, values can overlap the other calls; inactive = mostly below about 3.7%
BoNT F protease – BoNT F light chain protease inhibition | inhibition, % at 10 µM | 360,000 compounds, 0.22% hits | Multiplex microsphere protease cleavage assay, flow cytometry; in the data active = inhibition above about 35%, passing the limit was not always enough; inconclusive = no clear call, values can overlap the other calls; note: plate controls were buffer without enzyme for full effect and enzyme alone for no effect
BoNT A protease – inhibitors of Botulinum neurotoxin A light chain protease. 360,000 compounds, 0.17% hits. inhibition, % at 10 µM. multiplex microsphere protease substrate cleavage, flow cytometry; note: plate controls were buffer without enzyme for full effect and enzyme alone for no effect
MazF activator – increases E. coli MazEF RNase cleavage of RNA; P0AE70; FAM/BHQ RNA-DNA oligo cleavage fluorescence, 5 h; activation, % at 20 µM; 350,000 compounds, 0.32% hits; in the data active = activation above about 50%
Target sequence (P0AE70 whole entry, looked up): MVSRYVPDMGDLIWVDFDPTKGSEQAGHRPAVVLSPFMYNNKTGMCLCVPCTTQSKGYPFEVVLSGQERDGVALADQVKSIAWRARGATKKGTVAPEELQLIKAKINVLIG
Bead autofluor – compound fluorescence in toxin protease inhibitor counterscreen | 360,000 compounds, 3.1% hits | fluorescence intensity (test concentration not listed) | AID 624483 | compound autofluorescence counterscreen, microsphere flow cytometry; active compounds read high; in the data active = fluorescence intensity above about 16000; inconclusive = no clear call, values can overlap the other calls
Anthrax LF prot – inhibitors of Bacillus anthracis lethal factor protease; P15917; multiplex microsphere protease cleavage assay, LF; inhibition, % at 10 µM; 360,000 compounds, 0.12% hits; AID 588501; note: plate controls were buffer without enzyme for full effect and enzyme alone for no effect
An asterisk follows results filed as active; i = inactive; u = inconclusive; x = not tested or not shown. Cut-off read from the data, not from the text of the source, unless noted: active = inhibition above about 30%; inconclusive = no clear call, values can overlap the other calls; inactive = below that.

SMILES | Vc quorum ag | BoNT F protease | BoNT A protease | MazF activator | Bead autofluor | Anthrax LF prot
O=C1C2=C(SCCS2)C(=O)N1c1ccccc1 | -0.1 | 7.2 | 4.5 | -29.0 | 19116* | 0.1
Cc1ccc(-c2csc3nc(SCC(N)=O)n(Cc4ccccc4)c(=O)c23)cc1 | -0.3 | -2.9 | -0.5 | -11.0 | 1965 | -1.4
COC(=O)c1ccccc1NC(=O)CSc1nc(Nc2ccccc2)nc(N2CCOCC2)n1 | i | -4.2 | -4.3 | -13.5 | 5157 | 2.3
CC(C)(C)C1CCc2onc(C(=O)NCc3ccc(F)cc3)c2C1 (centres undefined) | -1.8 | 0.3 | 0.7 | 1.5 | 22455* | -0.5
Cc1ccc(NC(=O)Nc2nnc([C@H]3C[C@H](O)[C@@H](CO)O3)s2)cc1 | -0.4 | 1.7 | 0.1 | x | 3501 | 1.4
CC(=O)N1CCN(C(=O)COc2ccc(N(C)S(=O)(=O)c3cccs3)cc2)CC1 | i | -7.2 | 0.4 | -5.5 | 4220 | -1.4
COc1cc(N2CCOCC2)ncn1 | -0.2 | -0.6 | u | 11.6 | 23005* | -3.3
CCCCN(CCCC)C1=Nc2ccccc2N/C1=C(/C#N)C(=O)OCC | -0.4 | 33.6 | 64.8* | -4.0 | 2940 | 40.1*
Cn1c(O)c(/C=N/c2ncccn2)c(=O)n(C)c1=O | -1.8 | 4.0 | 1.6 | 0.5 | 21865* | 3.9
CC(C)N(CCNCC(O)COc1ccc(C(C)(C)c2ccccc2)cc1)C(C)C (centres undefined) | -0.4 | -20.9 | 0.3 | 11.9 | 5261 | -6.5
CCCOc1ccc(C2C(=O)N(C3CCCCC3)CC(=O)N2CCC)cc1OC (centres undefined) | -0.6 | 1.6 | 0.4 | 0.4 | 20044* | 0.8
COCCc1ccc(OC2(C)CCN(Cc3cccc(OC)c3OC)C2)cc1 (centres undefined) | -1.7 | -4.7 | 0.1 | x | 3409 | 2.4
COC(=O)Nc1ccc(OCc2ccccc2)cc1 | i | -7.5 | 1.2 | 1.5 | 4259 | -4.5
CCC(c1nc2ccccc2[nH]1)N(C(=O)C1=NNC(=O)CC1)c1ccccc1 (centres undefined) | x | -0.2 | 0.1 | x | 5513 | 3.6
COc1cccc(OC)c1OCCCOc1c(OC)cccc1OC | -0.4 | 31.5 | 0.0 | -2.7 | 4035 | 4.4
Cn1c(=O)c2c(nc(CN3CCN(C(=O)c4ccco4)CC3)n2Cc2cccc(Cl)c2)n(C)c1=O | i | -1.2 | 0.1 | 1.9 | 22343* | 0.5
COc1ccccc1NC(=O)N1CCN(c2cc(-c3ccccc3)nc3ncnn23)CC1 | -2.0 | 0.5 | u | 2.4 | 22826* | -1.3
O=C(COC(=O)CNC(=O)c1ccccc1F)NC12CC3CC(CC(C3)C1)C2 | i | 0.9 | -0.8 | -3.4 | 3065 | -5.3
CN(C)/C(CN1CCOCC1)=C1\N=C(c2ccccc2)OC1=O | -0.6 | -0.9 | 0.2 | -9.7 | 23718* | 0.7
O=C(CN1C(=O)c2ccccc2C1=O)Nc1sc2c(c1C(=O)NCc1ccco1)CCCC2 | -0.9 | -7.9 | -1.9 | 6.4 | 4418 | -0.8
COc1ccc(OC)c(C(=O)COC(=O)c2[nH]c(C)c(C(C)=O)c2C)c1 | i | -11.1 | -1.3 | 0.7 | 6588 | -4.0
CCCn1c(SCC(=O)NCc2ccco2)nc2c1c(=O)n(C)c(=O)n2C | 1.4 | -1.4 | 1.0 | 4.7 | 22819* | -0.1
CC(=O)Nc1cccc(NC(=O)CCCC(=O)O)c1 | i | 2.8 | u | 4.5 | 18707* | 1.0
O=C(CNCc1ccncc1)Nc1cc(S(=O)(=O)N2CCCCC2)ccc1Cl | 0.9 | 5.1 | 10.0 | 3.7 | 20589* | 1.1
O=C(Nc1ccccc1Cl)N1CCN(c2ccc3nnc(-c4ccc(F)cc4)n3n2)CC1 | i | 7.4 | u | 24.4 | 20523* | -0.3
SMILES | Vc quorum ag | BoNT F protease | BoNT A protease | MazF activator | Bead autofluor | Anthrax LF prot
O=C(Nc1ccc(N2CCCC2)cc1)c1cccc(F)c1 | -6.2 | -32.7 | 2.5 | 1.0 | 19303* | -14.5
COc1ccccc1NC(=O)CSc1nc2[nH]ncc2c(=O)[nH]1 | -1.4 | u | u | 5.8 | u | u
CCc1ccc(-c2nc(CN3CCC(C(=O)NCc4ccccc4OC)CC3)c(C)o2)cc1 | 1.4 | -2.0 | u | -7.4 | 25156* | 1.1
CCC(C)N(CC(=O)NCc1ccc(OC)cc1)C(=O)c1csnn1 (centres undefined) | i | 8.5 | u | 5.9 | 16830* | -15.1
CCOC(=O)C1=C(C)NC(=O)NC1c1cccc(OC)c1OCc1ccccc1Cl (centres undefined) | i | -2.4 | u | -1.6 | 23671* | -2.6
COc1ccccc1N1CCN(Cc2cccc(OC)c2OC)CC1 | -0.7 | 5.6 | 0.4 | -1.2 | 5575 | 5.1
COC(=O)c1cc(NC(=O)C2COc3ccccc3O2)ccc1Cl (centres undefined) | -1.2 | 1.8 | 1.7 | 5.5 | 21646* | -0.6
O=C(c1ccc2c(c1)OCCO2)N1CCN(c2ccccn2)CC1 | i | -60.2 | -38.5 | 3.6 | 17835* | -10.3
Cc1nc(Nc2ncc3c(n2)CC(C)(C)CC3=O)nc2ccccc12 | -0.3 | -5.7 | -1.6 | 1.5 | 4797 | -10.5
Cc1cc(C)nc(NS(=O)(=O)c2ccc(Br)s2)c1 | -0.3 | -3.8 | 0.8 | -6.3 | 5735 | 1.4
O=P(Nc1ccccc1Cl)(c1ccccc1)c1nc2c(s1)CCCC2 (centres undefined) | 5.3 | -9.2 | -3.1 | 5.0 | 17289* | -1.5
CCCSc1nc2sc3c(c2c(=O)[nH]1)CCN(Cc1ccccc1)C3 | i | u | 32.3* | -54.1 | 8728 | 24.3
CCn1c(/C=C/c2ccccc2F)nc2ccccc2c1=O | 0.7 | u | -5.2 | 0.9 | 3341 | 15.2
CCc1ccc(CN(C)C(=O)CCc2nnc(Cc3cccc(C)c3)o2)nc1 | i | -0.2 | -0.7 | -2.6 | 4129 | -2.2
O=C(/C=C\c1ccc(-c2ccccc2)o1)c1ccccc1 | -0.4 | 21.3 | 66.4* | 2.3 | 2216 | 26.7
NCc1ccccc1CS(=O)(=O)N1CCOCC1 | i | 1.5 | 0.0 | 5.5 | 3814 | -6.2
CCCCOC(=S)NC(=O)c1sc2ccccc2c1Cl | i | -1.2 | -0.6 | -3.1 | 23574* | -2.5
CC(C#N)(CCc1ccccn1)CCc1ccccn1 | -0.9 | 3.9 | 0.4 | 5.8 | 4085 | 0.4
COc1ccc(CN(C(=O)c2snc(C(N)=O)c2N)C(C(=O)NC(C)(C)C)c2ccco2)cc1 (centres undefined) | i | -3.8 | -2.7 | 2.6 | 21460* | -0.3
Cc1ccc(S(=O)(=O)N2CCOCC2)cc1NC(=O)COC(=O)c1ccc(Br)cc1 | i | -9.5 | 0.1 | 3.4 | 3455 | -3.2
Cc1cc(/C=C2/C(=N)N3C(c4ccccc4)=CSC3=NC2=O)c(C)n1-c1ccc(Cl)cc1 | -0.4 | 2.6 | -0.6 | -0.1 | 3476 | 2.0
Cc1cc(=O)oc(C)c1C(=O)NCC1CCCO1 (centres undefined) | -0.2 | -2.9 | 0.1 | 2.0 | 9125 | -6.0
Cc1cc(C(=O)OCC(=O)Nc2cc(Cl)ccc2C)c(C)o1 | 11.5 | -8.1 | 2.2 | 2.1 | 5361 | 5.1
CN1/C(=C/C(=S)NC(=O)C2(C)CC2(Cl)Cl)C(C)(C)c2ccccc21 (centres undefined) | i | -4.8 | 13.5 | 15.9 | 5126 | 9.1
